From PubChem BioAssay
AmpC detergent = qHTS Inhibitors of AmpC Beta-Lactamase (assay with detergent); Potency, µM (titrated, usually from 114 µM), hits mostly inhibitors; AmpC hydrolysis of nitrocefin, absorbance 480 nm, 0.01% Triton; hit rate 0.041% among 370,000; P00811; AID 485294, 2010; note: nearly all actives have a fitted effect of over 25% in size
Target sequence (P00811 whole entry, looked up): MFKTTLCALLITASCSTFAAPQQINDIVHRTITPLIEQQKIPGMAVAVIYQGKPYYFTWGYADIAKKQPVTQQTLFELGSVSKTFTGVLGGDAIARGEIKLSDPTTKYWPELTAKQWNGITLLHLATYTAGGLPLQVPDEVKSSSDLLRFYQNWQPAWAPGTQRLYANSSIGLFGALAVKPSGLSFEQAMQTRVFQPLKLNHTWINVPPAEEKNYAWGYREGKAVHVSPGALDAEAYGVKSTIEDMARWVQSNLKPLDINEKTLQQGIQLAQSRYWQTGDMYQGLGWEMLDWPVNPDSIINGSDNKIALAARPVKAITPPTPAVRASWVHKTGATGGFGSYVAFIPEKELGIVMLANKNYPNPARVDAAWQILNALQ
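AmpC (5.3 nM in the dispensed reagent) in 20 mM phosphate pH 7.0 with 0.01% (detergent screen) or 0.0001% Triton X-100 was preincubated with compounds for 15 min at room temperature. Nitrocefin was then added from an 800 uM solution, and hydrolysis was followed at 480 nm.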
RE007 growth inh = qHTS Assay for Inhibitors of the HIV-1 protein Vpr. S. pombe RE007 Vpr strain, BacTiter-Glo ATP luminescence, 24 h. Potency, µM (top dose mostly 92.2 µM), hits mostly inhibitors. hit rate 0.21% among 360,000; active = well fitted falling curve with a large enough effect; inconclusive = small, poorly fitted or top-dose-only effect; inactive = no such curve, though single readings can be large or run the other way; note: nearly all actives have a fitted effect of over 50% in size
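Fission yeast strain RE007, carrying one chromosomally integrated HIV-1 vpr copy, was seeded at OD 0.01 in PMG+AL medium with 23 nL pinned compound. After 24 h at 30 °C and 99% humidity, viability was read by BacTiter-Glo luminescence.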
AmpC inh no detg = qHTS Inhibitors of AmpC Beta-Lactamase (assay without detergent); P00811; AmpC nitrocefin hydrolysis, absorbance 480 nm, 0.0001% Triton; Potency, µM (titrated, usually from 57.1 µM), actives largely listed as inhibitors; hit rate 0.52% among 330,000; note: nearly all actives have a fitted effect of over 20% in size
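AmpC (5.3 nM in the dispensed reagent) in 20 mM phosphate pH 7.0 with 0.01% (detergent screen) or 0.0001% Triton X-100 was preincubated with compounds for 15 min at room temperature. Nitrocefin was then added from an 800 uM solution, and hydrolysis was followed at 480 nm.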
AMA1-RON2 inh = qHTS for Inhibitors of AMA1-RON; Towards Development of Antimalarial Drug Lead: Primary Screen; AlphaScreen AMA1-biotinylated RON2 peptide binding; hit rate 0.2% among 360,000; Potency, µM (series often up to 58.2 µM), most hits filed as inhibitors; Plasmodium falciparum AMA1 (3D7) - RON2 peptide interaction; note: nearly all actives have a fitted effect of over 45% in size
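AMA1 (3D7) with his tag at 25 nM final met compounds first, then biotinylated RON2 peptide at 25 nM; detection used donor plus acceptor beads, 10 µg/mL apiece, read by AlphaScreen after 30 min at room temperature.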
Sm TGR inh = qHTS Assay for the Inhibitors of Schistosoma Mansoni Peroxiredoxins; Potency, µM (titrated, usually from 114 µM), hits mostly inhibitors; Schistosoma mansoni thioredoxin glutathione reductase (TGR), Q962Y6; AID 485364, 2010; purified TGR, DTNB reduction, TNB absorbance 405 nm; hit rate 3% among 360,000; note: nearly all actives have a fitted effect of over 60% in size
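First, TGR (20 nM dispensed) and NADPH were mixed with compound. Second, a 15 min room-temperature incubation followed. Third, further NADPH and then DTNB were added to start the reaction. Finally, TNB absorbance was monitored kinetically.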
Numbers stand for hits; i = inactive; ? = inconclusive; nt = no result shown; [ ] = dose if it differs, or a comment. In the library only some 3.2% were active in any assay of this set; here they are far more common. Unless noted, calls come from the whole dose curve; as a rule, active = well fitted curve in the direction sought with a large enough effect; inconclusive = small, poorly fitted or top-dose-only effect, or another doubt; inactive = no such curve, though single readings can be large; an effect the other way counts as inactive or inconclusive.

SMILES | AmpC detergent | RE007 growth inh | AmpC inh no detg | AMA1-RON2 inh | Sm TGR inh
Cc1ccc(C(=O)N2CCc3cc(CNC(=O)CCc4ccccc4)ccc32)cc1 | i | nt | nt | nt | i
O=C1NC(c2ccccc2Br)=N/C1=C\c1ccco1 | i | ? | i | i | 40µM
CCOc1ccc(C(=O)NC(=S)Nc2cccnc2)cc1 | i | i | i | i | i
COc1ccc(C(=O)COC(=O)c2cc(-c3cccs3)nc3ccccc23)cc1 | i | nt | nt | nt | i
O=C(O)Cn1cc(/C=C2\C(=O)NC(=O)N(Cc3ccco3)C2=O)c2ccccc21 | i | i | i | i | 5µM
N#Cc1ccccc1Cn1c(=O)n(-c2ccc(F)c(Cl)c2)c(=O)c2sccc21 | i | nt | nt | nt | i
Cc1ccc2nc(Nc3ccc(C)c(F)c3)c3nncn3c2c1 | i | nt | nt | nt | i
CCOP(=O)(Cc1ccc(C#N)o1)OCC | i | i | i | i | i
O=C(NCCc1csc(-c2cccnc2)n1)c1cccc2ccccc12 | ? | i | i | i | i
CCN(Cc1ccc(OC)c(F)c1)C(=O)CCl | i | i | i | i | 11µM
Cc1ccc(-c2nc3ccccn3c2Nc2ccccc2C)s1 | i | nt | nt | nt | ?
CC1(OC(=O)CCc2ccccc2)C(=O)C=C2C=C(c3ccc(C#N)cc3)N(Cc3ccccc3)C=C2C1=O (centres undefined) | i | i | i | i | ?
Cc1noc(/C=C/c2ccco2)c1S(=O)(=O)N1CCC(C(=O)N2c3ccccc3CC2C)CC1 (centres undefined) | ? | i | i | i | 39.8µM
COc1ccc(NC(=O)Cc2csc(NC(=O)Nc3ccccc3OC)n2)cc1 | nt | i | nt | i | nt
CCCCCCCCN1C(=O)[C@H](CC(=O)NCc2cccc(C(F)(F)F)c2)C[C@@]2(C(=O)OC)CCCCC=C12 | nt | i | nt | i | nt
Cc1ccc(NC(=O)CCS(=O)(=O)c2ccc(Br)cc2)nc1 | i | i | i | i | 16µM
COc1ccc(N/N=C(/C(C)=O)N2CCCc3ccccc32)cc1 | i | i | i | 15.8µM | i
CN(C)CC(CCC(CN(C)C)C(=O)c1ccccc1)C(=O)c1ccccc1 (centres undefined) | i | i | i | i | 2µM
O=C1c2ccccc2-c2cccc(NS(=O)(=O)c3ccc(C(F)(F)F)cc3)c21 | i | i | 5.62µM | i | i
Cc1cc(C)c(S(=O)(=O)ON2C(=O)c3ccccc3C2=O)cc1C | 50µM | i | i | i | 0.89µM
COC(=O)c1c(C)oc(C)c1S(=O)(=O)N(Cc1ccccc1)C(C)C | i | i | i | i | 32µM
Cc1cc(O)c(C(c2ccccc2)N2CCN(c3ccccc3)CC2)c(=O)n1Cc1ccco1 (centres undefined) | i | nt | nt | nt | 3.16µM
O=C1C=C(Nc2cccc3cccnc23)c2ccccc2C1=O | i | i | i | i | 32µM
CN1/C(=C/C2CC(=O)N(c3ccc([N+](=O)[O-])cc3)C2=O)C(C)(C)c2ccccc21 (centres undefined) | i | i | i | i | 13µM
O=C(c1ccc2c(c1)N(Cc1cccc(Cl)c1)C(=O)c1ccccc1S2(=O)=O)N1CCc2ccccc21 | i | nt | nt | nt | i
SMILES | AmpC detergent | RE007 growth inh | AmpC inh no detg | AMA1-RON2 inh | Sm TGR inh
CNc1ccc(Br)cc(C(=O)/C=C/c2cc(OC)ccc2OC)c1=O | i | i | i | ? | 3.2µM
CC(/C=N/n1c(-c2cc(C)[nH]n2)n[nH]c1=S)=C\c1ccco1 | i | i | i | i | 12.6µM
Clc1cccc(-n2ncc3c(NCCCN4CCOCC4)ncnc32)c1 | i | nt | nt | nt | i
O=[N+]([O-])c1cc(S(=O)(=O)c2ccc(N3CCCCC3)c([N+](=O)[O-])c2)ccc1N1CCCCC1 | i | i | 10µM | i | i
COc1ccc(C(C)=O)cc1COC(=O)CNC(=O)c1cc(C)cc(C)c1 | i | i | i | i | 32µM
COc1ccc(CN2C(=O)NC(=O)/C(=C/c3cc(OC)c(OC)c(OC)c3)C2=O)cc1 | i | i | i | i | ?
COc1ccc(-n2cc(C(=O)Nc3cc(F)ccc3F)c3ccccc3c2=O)cc1 | i | nt | nt | nt | i
CCc1nc2nc(C)cc(Nc3cc(Cl)ccc3C)n2n1 | i | nt | nt | nt | i
CC1CCCCC1NC(=O)Cc1ccc(S(=O)(=O)N2CCOCC2)s1 (centres undefined) | ? | i | 35µM | i | i
CCOC(=O)C1CCN(Cc2ccccc2C(F)(F)F)CC1 | i | i | i | i | i
Oc1c(C(Nc2ccccn2)c2cccnc2)cc(Cl)c2cccnc12 (centres undefined) | i | ? | i | ? | 4.47µM
O=C(Nc1ccc2oc(-c3cccnc3)nc2c1)c1ccc(-c2ccc(Cl)cc2)o1 | i | nt | nt | nt | 31.6µM
CCN(CC)C(=O)CSc1nc(-c2ccc(C)cc2)nc2c1Cc1c(CO)cnc(C)c1O2 | i | nt | nt | nt | 20µM
COc1ccc(-c2nc(CCNC(=O)Cc3ccc(F)cc3)cs2)cc1 | i | nt | nt | nt | i
COc1ccc(C(C)=O)cc1COC(=O)CCNS(=O)(=O)c1ccc(C)cc1 | ? | i | i | i | 5.6µM
CCCCN(C(=O)c1ccc(-c2ccc(Cl)cc2)o1)c1c(N)n(CCCC)c(=O)[nH]c1=O | i | i | i | i | i
Cc1c2cnn(CC(=O)Nc3cccc(C(F)(F)F)c3)c(=O)c2c(C)n1Cc1ccccc1Cl | i | nt | nt | nt | i
CCOC(=O)c1sc2nc(CC(=O)OC)nc(NCC(=O)OC)c2c1C | i | i | i | i | i
O=C1NC(=O)N(c2ccc3c(c2)OCO3)C(=O)/C1=C\c1ccc(N2CCCCC2)o1 | i | i | i | i | i
CS/C(=C/[N+](=O)[O-])Nc1cccc2c1C(C)CC2(C)C (centres undefined) | i | i | i | i | 12.6µM
Cc1ccc(NC(=O)c2cc(C)n(-c3cccc(C)c3)c2C)cc1 | i | i | 15.8µM | ? | i
COC(=O)c1cc(C)nc2c1c(=O)nc(SCc1ccccc1C)n2C1CC1 | i | nt | nt | nt | i
C/C=C/C(=O)Nc1cccc(C2=NOC3(C2)C[C@@H](C(N)=O)N(C(=O)c2cc([N+](=O)[O-])cc([N+](=O)[O-])c2)C3)c1 (some centres undefined) | i | i | i | i | i
CCOC(=O)C1=C(C)N(C[C@@H]2CC[C@@H](Cc3ccc(-c4ccccc4)cc3)O2)C(=O)NC1c1ccc(SCc2ccco2)c([N+](=O)[O-])c1 (some centres undefined) | nt | i | 7.94µM | i | nt
